Experimental data: PubChem BioAssay (NCATS)
Inconclusive results are not listed. Activity calls are given as the source filed them. Calls come from the whole dose curve; as a rule, active = well fitted curve in the direction sought with a large enough effect; inconclusive = small, poorly fitted or top-dose-only effect, or another doubt; inactive = no such curve, though single readings can be large; an effect the other way counts as inactive or inconclusive.

Assay: Primary qHTS for inhibitors of nuclear receptor binding SET domain protein 2 (NSD2) in an isogenic RCH-ACV NSD2 p.E1099K mutant (9B) (AID 1645876)
Conditions: RCH-ACV NSD2 E1099K (9B) viability, CellTiter-Glo, 72 h; series mostly up to 44.9 µM; activity change, negative = viability loss: at the top concentration
% is set by controls: 0 for no effect and ±100 for the full control effect; potency is the fitted concentration of half-maximal effect.
Note: nearly all actives have a fitted effect of over 70% in size.

| Structure (SMILES) | outcome | activity change, negative = viability loss | Potency |
| --- | --- | --- | --- |
| COc1ccc(C(O[C@@H]2O[C@H](CO)[C@@H](O)[C@H](O)[C@H]2O)C(CO)Oc2ccc(/C=C/CO)cc2OC)cc1O (stereo partly drawn) | inactive [at 17.3 µM] | – | – |
| COC(=O)[C@@]1(C)CC[C@]2(C(=O)O[C@@H]3O[C@H](CO)[C@@H](O)[C@H](O)[C@H]3O)CC[C@]3(C)C(=CCC4[C@@]5(C)CC[C@H](O[C@@H]6O[C@H](C(=O)O)[C@@H](O)[C@H](O)[C@H]6O)C(C)(C)C5CC[C@]43C)[C@@H]2C1 (stereo partly drawn) | – | -18.6% [at 9.23 µM] (inactive) | – |
| CC1=C2C(=O)C=C(CO)[C@@H]2[C@H]2OC(=O)[C@H](C)[C@@H]2[C@@H](O)C1 | – | -5.36% (inactive) | – |
| CCC(=O)NS(=O)(=O)c1ccc(-c2c(-c3ccccc3)noc2C)cc1 | – | – | inactive |
| CCCCC(=O)OCC(=O)[C@]1(O)Cc2c(O)c3c(c(O)c2[C@@H](O[C@H]2C[C@H](NC(=O)C(F)(F)F)[C@H](O)[C@H](C)O2)C1)C(=O)c1c(OC)cccc1C3=O | – | – | 263 nM (active) |
| COC(=O)[C@@H]1C2CC3c4[nH]c5ccccc5c4CCN3CC2CC[C@@H]1O (stereo partly drawn) | inactive | – | – |
| O=C(O)C[C@@H](NC(=O)c1cc(-c2ccc(-c3ccncc3)cc2)cs1)c1ccccc1 | – | -12% (inactive) | – |
| CC(=O)OC(C)OC(=O)C(C)c1ccc(-c2ccccc2)c(F)c1 (stereo not drawn) | – | 8.9% (inactive) | – |
| CCOC(=O)[C@H](CCc1ccccc1)N[C@@H](C)C(=O)N1C2CCCCC2C[C@H]1C(=O)O (stereo partly drawn) | – | 1.02% (inactive) | – |
| C=C[C@H]1[C@H](O[C@@H]2O[C@H](CO)[C@@H](O)[C@H](O)[C@H]2O)OC=C(C(=O)OC)[C@H]1C[C@@H]1N[C@H](C(=O)O)Cc2c1[nH]c1ccccc21 | – | -15.8% [at 17.3 µM] (inactive) | – |

Assay: Primary qHTS for inhibitors of nuclear receptor binding SET domain protein 2 (NSD2) in an RCH-ACV wild type WT cells (2C) (AID 1645877)
Conditions: RCH-ACV (leukaemia line) NSD2 WT (2C) viability, CellTiter-Glo, 72 h; series mostly up to 44.9 µM; activity change, negative = cell killing: at the top concentration

| Structure (SMILES) | activity change, negative = cell killing | Potency | outcome |
| --- | --- | --- | --- |
| CC1=CC(=O)C2C(C)(C)CC(O)CC2(C)C1CO (stereo not drawn) | 3.2% (inactive) | – | – |
| NC(Cc1c[nH]c2ccccc12)C(=O)NC(CCC(=O)O)C(=O)O (stereo not drawn) | -14% (inactive) | – | – |
| COc1cc2c(cc1O)CCN[C@]21CS[C@@H]2c3c(OC(C)=O)c(C)c4c(c3[C@H](COC1=O)N1[C@@H]2[C@H]2c3c(cc(C)c(OC)c3O)C[C@@H]([C@@H]1O)N2C)OCO4 | – | 1.4 nM (active) | – |
| CC1CC(O)CC(C)(C)C1(O)CCO (stereo not drawn) | 2.39% [at 91.9 µM] (inactive) | – | – |
| O=C(NCC(=O)N1CC[C@H](NC2CCC(O)(c3ccc(-c4ncccn4)cn3)CC2)C1)c1cccc(C(F)(F)F)c1 (stereo partly drawn) | 2.26% (inactive) | – | – |
| CC(O)(CC(=O)O)CC(=O)O[C@@H]1[C@@H](O)[C@H](OCCc2ccccc2)O[C@H](CO)[C@H]1O (stereo partly drawn) | 0.674% [at 17.3 µM] (inactive) | – | – |
| C/C=C/C=C/C=C/C(=O)O[C@@H]1[C@@H](OC)C2=C(C(=O)N(C(C)C(=O)O)C2)[C@@]2(C)CCCC(C)(C)[C@H]12 (stereo partly drawn) | – | – | inactive [at 17.3 µM] |
| O=C(/C=C/c1ccc(O)cc1)OCC1=C[C@@H](O)[C@@H]2C=CO[C@@H](O[C@@H]3O[C@H](CO)[C@@H](O)[C@H](O)[C@H]3O)[C@H]12 | -3.26% [at 17.3 µM] (inactive) | – | – |
| CCn1nnnc1NCc1ccc(C(C)C)cc1 | -5.45% (inactive) | – | – |
| CC1(C)CCCC2(C)C1C(O)C=C(CO)C2(O)C(=O)O (stereo not drawn) | 3.97% (inactive) | – | – |
| CC1(C)O[C@]23C[C@H]1C[C@H](OC(=O)c1ccoc1)[C@]2(C)[C@@H](OC(=O)c1ccoc1)CCC3(C)O (stereo partly drawn) | 0.63% [at 17.3 µM] (inactive) | – | – |
| C=CCc1ccc(O[C@@H]2O[C@H](CO[C@@H]3O[C@H](CO)[C@@H](O)[C@H](O)[C@H]3O)[C@@H](O)[C@H](O)[C@H]2O)c(O)c1 | -18.6% [at 17.3 µM] (inactive) | – | – |
| NC(=O)[C@H]1CCCCc2c1[nH]c1ccc(Cl)cc21 | -7.58% [at 17.3 µM] (inactive) | – | – |
| C(#Cc1cccc(CN2CCOCC2)c1)CCN1CCCCC1 | – | – | inactive |
| COc1ccc(/C=C/C(=O)O[C@H]2[C@@H]3C=CO[C@@H](O[C@@H]4O[C@H](CO)[C@@H](O)[C@H](O)[C@H]4O)[C@@H]3[C@@]3(CO)O[C@@H]23)cc1O | – | – | inactive [at 17.3 µM] |
| c1ccc(C(OC2CCN(CCCc3nn[nH]n3)CC2)c2ccccc2)cc1 | – | – | inactive |
| C[C@@H]1CCN(C(=O)CC#N)C[C@@H]1N(C)c1ncnc2[nH]ccc12 | – | 23500 nM (active) | – |
| CC(C)CNC(=O)/C=C/CCCCc1ccc2c(c1)OCO2 | 3.35% (inactive) | – | – |
| CC(=O)N[C@H]1CCN(c2ccc(C3=NOC(CN[S+](=O)([O-])C(C)C)C3)cc2F)C1 (stereo partly drawn) | -17.9% (inactive) | – | – |

| Structure (SMILES) | activity change, negative = cell killing | Potency | outcome |
| --- | --- | --- | --- |
| C=C1CC[C@H]2[C@@H](/C=C(\C)C(=O)[C@@]3(OC(C)=O)C[C@H](C)[C@H](OC(C)=O)[C@@H]3[C@H]1OC(C)=O)C2(C)C | -13.6% [at 17.3 µM] (inactive) | – | – |
| C/C(=C/CO)CC[C@@H]1[C@@]2(C)CCC[C@](C)(C(=O)O)C2CC[C@@]1(C)O (stereo partly drawn) | 1.7% (inactive) | – | – |
| CC1CCC2(NC1)OC1C(=O)C3C4CCC5CC(O[C@@H]6O[C@H](CO)[C@@H](O)[C@H](O)[C@H]6O[C@@H]6O[C@@H](C)[C@H](O)[C@@H](O)[C@H]6O)CCC5(C)C4CCC3(C)C1C2C (stereo partly drawn) | -17.2% [at 17.3 µM] (inactive) | – | – |
| COC12CC3C(C(C)C1=CC(=O)O2)C(O)C(OC(C)=O)C1C(C)(C)C(OC(C)=O)CCC31C (stereo not drawn) | – | – | inactive [at 17.3 µM] |
| COc1ccc2cc(OCC3(C(=O)O)CN(C(=O)c4ccc(F)cc4)C3)ccc2c1 | 7.38% (inactive) | – | – |
| CC(C)=CCCC1(C)Oc2cc3c(c4c2C2C(O4)C(C)(O)CCC21)CN(C(CCC(=O)O)C(=O)O)C3=O (stereo not drawn) | -9.47% [at 17.3 µM] (inactive) | – | – |
| C[C@@H]1O[C@@H](O[C@H]2[C@H](O)[C@@H](O)[C@H](OC[C@H]3O[C@@H](OC(=O)[C@]45CCC(C)(C)C[C@H]4C4=CCC6[C@@]7(C)C[C@H](O)[C@H](O[C@@H]8O[C@H](CO)[C@@H](O)[C@H](O)[C@H]8O)[C@@](C)(C(=O)O)C7CC[C@@]6(C)[C@]4(C)CC5)[C@H](O[C@@H]4O[C@H](CO)[C@@H](O)[C@H](O)[C@H]4O)[C@@H](O)[C@@H]3O)O[C@@H]2CO)[C@H](O)[C@H](O)[C@H]1O (stereo partly drawn) | -0.13% [at 9.23 µM] (inactive) | – | – |
| C[C@@H](Nc1cc(NS(=O)(=O)N2CCC2)nc(SCc2cccc(F)c2F)n1)[C@@H](O)CO | – | – | inactive |
| C[C@@H]1O[C@@H](O[C@@H]2[C@@H](O)[C@@H](O)[C@H](O[C@@H]3[C@@H](O)[C@@H](O[C@]4(CO)O[C@H](CO)[C@@H](O)[C@@H]4OC(=O)/C=C/c4ccc(O)cc4)O[C@H](CO)[C@H]3OC(=O)/C=C/c3ccc(O)cc3)O[C@H]2C)[C@H](O)[C@H](O)[C@H]1O | 1.92% [at 9.23 µM] (inactive) | – | – |
| COc1ccc(C(O[C@@H]2O[C@H](CO)[C@@H](O)[C@H](O)[C@H]2O)C(CO)Oc2ccc(/C=C/CO)cc2OC)cc1O (stereo partly drawn) | -4.36% [at 17.3 µM] (inactive) | – | – |
| COC(=O)[C@@]1(C)CC[C@]2(C(=O)O[C@@H]3O[C@H](CO)[C@@H](O)[C@H](O)[C@H]3O)CC[C@]3(C)C(=CCC4[C@@]5(C)CC[C@H](O[C@@H]6O[C@H](C(=O)O)[C@@H](O)[C@H](O)[C@H]6O)C(C)(C)C5CC[C@]43C)[C@@H]2C1 (stereo partly drawn) | -26.4% [at 9.23 µM] (inactive) | – | – |
| CC1=C2C(=O)C=C(CO)[C@@H]2[C@H]2OC(=O)[C@H](C)[C@@H]2[C@@H](O)C1 | -10.5% (inactive) | – | – |
| CCC(=O)NS(=O)(=O)c1ccc(-c2c(-c3ccccc3)noc2C)cc1 | – | inactive | – |
| CCCCC(=O)OCC(=O)[C@]1(O)Cc2c(O)c3c(c(O)c2[C@@H](O[C@H]2C[C@H](NC(=O)C(F)(F)F)[C@H](O)[C@H](C)O2)C1)C(=O)c1c(OC)cccc1C3=O | – | 166 nM (active) | – |
| COC(=O)[C@@H]1C2CC3c4[nH]c5ccccc5c4CCN3CC2CC[C@@H]1O (stereo partly drawn) | – | – | inactive |
| O=C(O)C[C@@H](NC(=O)c1cc(-c2ccc(-c3ccncc3)cc2)cs1)c1ccccc1 | -5.32% (inactive) | – | – |
| CC(=O)OC(C)OC(=O)C(C)c1ccc(-c2ccccc2)c(F)c1 (stereo not drawn) | – | – | inactive |
| CCOC(=O)[C@H](CCc1ccccc1)N[C@@H](C)C(=O)N1C2CCCCC2C[C@H]1C(=O)O (stereo partly drawn) | -2.18% (inactive) | – | – |
| C=C[C@H]1[C@H](O[C@@H]2O[C@H](CO)[C@@H](O)[C@H](O)[C@H]2O)OC=C(C(=O)OC)[C@H]1C[C@@H]1N[C@H](C(=O)O)Cc2c1[nH]c1ccccc21 | -21.1% [at 17.3 µM] (inactive) | – | – |
